In the library only some 8.3% were active in any assay of this set; here they are far more common.
HCV inh: qHTS Assay for Inhibitors of Hepatitis C Virus (HCV); Huh7.5.1 HCVcc-Cre infection, luciferase reporter, 44 h; Potency, µM (titrated, usually from 41.8 µM), without a hit: at the top dose activity change, negative = inhibition, actives largely listed as inhibitors; 3.4% of 340,000 active; also: potency is read from the fitted curve at half-maximal effect
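Seed cells (1,000/well) for 4 h; treat with compound and infect with HCVcc-Cre, moi about 0.5. Incubate 44 h, then detect luciferase activity.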
HCMV antiviral: qHTS Assay for inhibitors of the human cytomegalovirus (HCMV) | HFF cells, HCMV-luciferase reporter, 72 h; hits give low values | activity change, negative = inhibition, % at 57.5 µM | 4.5% of 410,000 active | AID 1259415, 2018; in the data active = activity change below about -60%; inconclusive = no clear call, values can overlap the other calls; inactive = above about -39%
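Two compound doses tested in HFFs infected with HCMV-luciferase, MOI 1 PFU/cell, 72 h at 37C. Lysate luminescence read with OneGlo; data normalized against buffer-only and 10uM Salinomycin inhibitor controls.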
FMDV inh: High Throughput Screening for Foot and Mouth Disease Virus Antivirals; FMDV antiviral cell-based qHTS; Potency, µM (doses to about 57.9 µM), inactives show at the top dose activity change, negative = inhibition, actives largely listed as inhibitors; 1.2% of 410,000 active; calls by dose curve; tested in HEK293T cells; also: read-out not given here; potency is read from the fitted curve at half-maximal effect; nearly all actives have a fitted effect of over 45% in size
Giardia FBPA inh: qHTS Assay for Inhibitors of Fructose-1,6-bisphosphate Aldolase from Giardia Lamblia. A8B2U2. purified Giardia FBPA. Potency, µM (titrated, usually from 59.6 µM), for inactives: at the top dose activity, negative = inhibition, usual class: inhibitors. 0.71% of 290,000 active. AID 2451, 2010; also: potency is read from the fitted curve at half-maximal effect; nearly all actives have a fitted effect of over 55% in size
Target sequence (A8B2U2 whole entry, looked up): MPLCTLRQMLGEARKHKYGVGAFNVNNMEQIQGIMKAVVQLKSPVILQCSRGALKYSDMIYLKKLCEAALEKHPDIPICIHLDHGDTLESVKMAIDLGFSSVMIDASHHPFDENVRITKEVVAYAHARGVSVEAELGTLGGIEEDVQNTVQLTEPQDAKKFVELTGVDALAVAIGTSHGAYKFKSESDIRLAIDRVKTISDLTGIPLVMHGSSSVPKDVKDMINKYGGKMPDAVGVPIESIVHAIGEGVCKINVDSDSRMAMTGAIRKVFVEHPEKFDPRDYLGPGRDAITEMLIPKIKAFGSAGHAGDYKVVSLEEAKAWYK
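Giardia FBPA (40 nM reagent) was preincubated 10 min at RT with compound (up to 57.5 uM final), then substrate plus GAPDH/TPI/NAD/arsenate coupling system with diaphorase/resazurin was added; resorufin fluorescence (525/598 nm) was read after 20 min.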
MARV entry inh: qHTS for inhibitors of binding or entry into cells for Marburg Virus; Marburg virus pseudotyped entry inhibition, cell reporter; Potency, µM (doses to about 37.8 µM), inactives show at the top dose activity change, negative = inhibition, hits mostly inhibitors; 1.8% of 300,000 active; AID 540276, 2011; calls by dose curve; tested in HEK293 cells; also: potency is read from the fitted curve at half-maximal effect
Lassa entry inh: qHTS for Inhibitors of binding or entry into cells for Lassa Virus; Lassa virus pseudotype entry inhibition, cell reporter; Potency, µM (doses to about 37.9 µM), inactives show at the highest dose activity change, negative = inhibition, most hits filed as inhibitors; 1.2% of 300,000 active; AID 540256, 2011; calls by dose curve; tested in HEK293 cells; also: potency is read from the fitted curve at half-maximal effect; nearly all actives have a fitted effect of over 50% in size
Numbers without * were called inactive; [ ] = remark or other dose. Unless noted, calls follow the shape of the dose curve; as a rule, active = well fitted curve in the direction sought with a large enough effect; inconclusive = small, poorly fitted or top-dose-only effect, or another doubt; inactive = no such curve, though single readings can be large; an effect the other way counts as inactive or inconclusive. % is scaled to controls: 0 for no effect and ±100 for the full control effect.

What do the screens show for `O=C(N/N=C1\CCSc2ccc(F)cc21)c1cccnc1`?
HCV inh: 6.9%; HCMV antiviral: -19.4; FMDV inh: 10.1%; Giardia FBPA inh: -1.1%

What do the screens show for `CCN1CCCC1CNC(=O)c1ccc2c(c1)NC(=O)/C(=C\c1ccccc1Cl)S2` (centres undefined)?
HCMV antiviral: -62.9*; FMDV inh: -20.1%

How did O=C(Nc1ccc(OCC(F)(F)C(F)F)c(C(F)(F)F)c1)c1ccccc1O do in these assays?
HCV inh: 6.31µM*; HCMV antiviral: -97.1*; FMDV inh: inconclusive; Giardia FBPA inh: 4.5%; MARV entry inh: inconclusive; Lassa entry inh: inconclusive

Results for CCn1c2ccccc2c2cnc(N=CN(C)C)c(C#N)c21 ?
HCV inh: 12.6µM*; HCMV antiviral: -69.5*; FMDV inh: inconclusive; Giardia FBPA inh: -12.9%; MARV entry inh: inconclusive; Lassa entry inh: -8.4%

Results for Cc1nc(NC2=NCN(CCCN3CCOCC3)CN2)nc2c(C)cccc12 ?
HCV inh: 7.08µM*; FMDV inh: -19.5%; Giardia FBPA inh: 8.2%; MARV entry inh: inconclusive; Lassa entry inh: inconclusive

What do the screens show for `Nc1[nH]c(C(=O)c2ccccc2)c(-c2cccnc2)c1C(=O)c1ccccc1`?
HCMV antiviral: -2.9

What do the screens show for `Cc1ccc(NC(=O)Cn2c(=O)oc3cc(S(=O)(=O)N4CCC(C)CC4)ccc32)cc1Cl`?
HCMV antiviral: inconclusive; FMDV inh: -1.6%; MARV entry inh: -20.1%[46.1 µM]; Lassa entry inh: -4.2%[46.1 µM]

How did CC1(C(=O)O)NCCc2cc(O)c(O)cc21 (centres undefined) do in these assays?
FMDV inh: -13.5%

What do the screens show for `O=c1c2cn[nH]c2nc(SCc2cc(=O)n3cc(Br)ccc3n2)n1-c1ccc(Br)cc1`?
HCV inh: inconclusive; HCMV antiviral: -72.5*; FMDV inh: -23.6%; Giardia FBPA inh: -0.7%; MARV entry inh: inconclusive; Lassa entry inh: 3.5%

How did Cc1ccsc1C(=O)C1CCCN(Cc2cccn2-c2ccccn2)C1 (centres undefined) do in these assays?
HCV inh: -23.1%; HCMV antiviral: -66.2*; FMDV inh: inconclusive; Giardia FBPA inh: 0.7%; MARV entry inh: 5.62µM*; Lassa entry inh: inconclusive

What do the screens show for `Cc1ccc2c(c1)CN(CCNC(=O)C(C)Oc1ccccc1)CC(C)O2` (centres undefined)?
FMDV inh: -8.1%

How did Cc1cccc(Oc2sc(C(=O)c3ccccc3)c(N)c2C#N)c1 do in these assays?
HCV inh: 10µM*; HCMV antiviral: 14.2; FMDV inh: inconclusive; Giardia FBPA inh: -0.9%; MARV entry inh: inconclusive; Lassa entry inh: 1.58µM*

Results for CCOc1ccc(-c2n[nH]c3c2C(c2cccs2)N(c2ccc(Br)cc2)C3=O)cc1 (centres undefined) ?
HCMV antiviral: -98.6*; FMDV inh: inconclusive; MARV entry inh: inconclusive; Lassa entry inh: inconclusive

Results for O=C(c1ccc(S(=O)(=O)c2ccc(F)cc2)c([N+](=O)[O-])c1)N1CCCCCC1 ?
HCV inh: inconclusive; HCMV antiviral: inconclusive; FMDV inh: 12.6µM*; Giardia FBPA inh: -4.4%; MARV entry inh: inconclusive; Lassa entry inh: inconclusive

What do the screens show for `CCn1c(=N)n(CCOc2ccc(Br)cc2)c2ccccc21`?
HCMV antiviral: -101.2*; FMDV inh: inconclusive; Lassa entry inh: -30.7%[46.1 µM]

What do the screens show for `COc1ccc(CNC(=O)C2CCCN(S(=O)(=O)c3ccc4c(ccn4C)c3)C2)c(OC)c1` (centres undefined)?
HCMV antiviral: -33.0; FMDV inh: -11.1%; Lassa entry inh: 1.6%[46.1 µM]

What do the screens show for `O=C(Nc1ccccc1N1CCOCC1)c1ccc([N+](=O)[O-])cc1`?
HCV inh: 2.2%; HCMV antiviral: -101.3*; FMDV inh: -3.4%; Giardia FBPA inh: 7.4%; MARV entry inh: 9.4%; Lassa entry inh: -14.5%

How did CCn1c(SCC(=O)Nc2ccc3c(c2)oc2ccccc23)nnc1-c1ccc(N)cc1 do in these assays?
HCV inh: 11.2µM*; HCMV antiviral: inconclusive; FMDV inh: inconclusive; Giardia FBPA inh: 0.2%; MARV entry inh: -29.9%; Lassa entry inh: inconclusive

How did CCN(C(=O)Cn1nc(Cc2ccncc2)c2ccccc2c1=O)c1ccc(OC)cc1 do in these assays?
HCMV antiviral: -20.5; FMDV inh: -9.0%; MARV entry inh: inconclusive; Lassa entry inh: 11.6%[46.1 µM]

How did CCOC(=O)c1nnn2c1nc(Nc1cccc(C(F)(F)F)c1)c1ccccc12 do in these assays?
HCV inh: -3.1%; HCMV antiviral: -74.3*; FMDV inh: -17.4%; Giardia FBPA inh: 0.3%; MARV entry inh: inconclusive; Lassa entry inh: 21.5%

What do the screens show for `COc1ccc(OC)c(NC(=O)CSc2nc(C)cs2)c1`?
HCV inh: 25.1µM*; HCMV antiviral: 32.4; Giardia FBPA inh: 0.0%; MARV entry inh: -8.9%; Lassa entry inh: 0.8%

How did CC1CCCC=CC2CC(OC(=O)CN(C)C)CC2C(O)C=CC(=O)O1 (centres undefined) do in these assays?
HCV inh: 0.562µM*; HCMV antiviral: -97.6*; FMDV inh: -17.9%; MARV entry inh: inconclusive; Lassa entry inh: 1.41µM*

What do the screens show for `CCCCC/C=C\C\C=C/C=C/C=C/[C@@H](SCC(N)C(=O)NCC(=O)O)[C@@H](O)CCCC(=O)O` (some centres undefined)?
Giardia FBPA inh: 1.4%

How did CC#C[C@]1(O)CC[C@H]2[C@@H]3CCC4=CC(=O)CCC4=C3[C@H](c3ccc(N(C)C)cc3)C[C@@]21C do in these assays?
FMDV inh: 0.0%; Giardia FBPA inh: -2.8%; MARV entry inh: inconclusive

Results for O=c1c(-c2nc3ccccc3s2)cccn1Cc1ccc(Cl)c(Cl)c1 ?
HCV inh: inconclusive; HCMV antiviral: -63.0*; FMDV inh: 23.4%; Giardia FBPA inh: 0.0%; MARV entry inh: 0.5%; Lassa entry inh: 4.3%

What do the screens show for `Cn1nc(C(F)(F)F)c(/C=N/OC(=O)c2ccccc2Cl)c1SCc1ccc(Cl)cc1`?
HCV inh: inconclusive; HCMV antiviral: inconclusive; FMDV inh: -23.2%; Giardia FBPA inh: -2.6%; MARV entry inh: inconclusive; Lassa entry inh: inconclusive

How did CCCn1c(=O)c(C(=O)NCc2ccccc2OC)c(O)c2ccccc21 do in these assays?
HCV inh: -10.8%; HCMV antiviral: 9.6; FMDV inh: -8.8%; Giardia FBPA inh: -5.4%

Source: PubChem (National Center for Advancing Translational Sciences (NCATS))
